# Measurements as given in PubChem BioAssay (NCATS).
# Inconclusive results are not listed. Unmarked numbers belong to inactive results. The source made the active and inactive calls. Calls come from the whole dose curve; as a rule, active = well fitted inhibition curve with a large enough effect; inconclusive = small, poorly fitted or top-dose-only effect; inactive = flat fitted curve, though single readings scatter.
# Assay: P-glycoprotein substrates identified in KB-8-5-11 adenocarcinoma cell line, qHTS therapeutic library screen (AID 1346987); note: nearly all actives have a fitted effect of over 65% in size
# Settings: KB-8-5-11 (P-gp overexpressing) viability, CellTiter-Glo, 72 h; series mostly up to 44.5 µM; activity change, negative = cytotoxicity: at the top concentration
# Method in brief: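 Steps: plate 500 KB-8-5-11 cells/well in DMEM + 10% FCS (colchicine removed); pin compounds in dose-response; incubate 72 h, 37 degree C, 5% CO2; add CellTiter-Glo, 5 min; read luminescence.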
# % is set by controls: 0 for no effect and ±100 for the full control effect.
Structure (SMILES),"activity change, negative = cytotoxicity",outcome,Potency
CCN1C[C@]2(OC(=O)c3ccccc3NC(C)=O)CC[C@H](OC)[C@@]34[C@@H]2C[C@@H]([C@@H]13)[C@@]1(O)C[C@H](OC)[C@H]2C[C@@H]4[C@]1(O)[C@H]2OC,5.02%,,
COC1CC(OC2CCC3(C)C(=CCC4C3CCC3(C)C(C(C)OC5OC(COC6OC(CO)C(O)C(O)C6O)C(O)C(O)C5O)CCC43O)C2)OC(C)C1OC1OC(C)C(O)C(OC)C1O (stereo not drawn),,inactive [at 9.29 µM],
C=CC(C)(C)c1[nH]c2cccc3c2c1C[C@@H]1[C@@H]3[C@@H](OC(C)=O)[C@H](C)CN1C,1.73%,,
C=CC(C)(O)CC/C=C(\C)C(=O)O[C@H]1[C@H](O)[C@@H](CO)O[C@@H](OC(=O)[C@]23CCC(C)(C)CC2C2=CCC4[C@@]5(C)CC[C@H](O[C@@H]6O[C@H](CO[C@@H]7OC[C@H](O)[C@H](O)[C@H]7O[C@@H]7OC[C@@H](O)[C@H](O)[C@H]7O)[C@@H](O)[C@H](O)[C@H]6O)C(C)(C)C5CC[C@@]4(C)[C@]2(C)CC3)[C@@H]1OC1OC(C)C(O[C@@H]2OC[C@@H](O)[C@H](O[C@@H]3OC[C@@H](O)[C@H](O)[C@H]3O)[C@H]2O)C(O)C1O (stereo partly drawn),3.69% [at 9.29 µM],,
CC(C)=C1CC[C@]23CO[C@H](C2)[C@@](O)(C(=O)O)CCC13 (stereo partly drawn),,inactive,
Cc1cc(C(=O)CN2CCCC2)c(C)n1-c1ccc(F)cc1,,,inactive
COC(=O)N1CCN(C(=O)Cc2ccc(Cl)c(Cl)c2)[C@@H](CN2CCCC2)C1,-10.6%,,
C[C@@]12C[C@@H](c3ccoc3)OC(=O)C1CC[C@]1(C)[C@H]2[C@H]2C=C[C@]1(O)C(=O)O2 (stereo partly drawn),8.91%,,
